According to PubChem BioAssay (Tox21):
Records with an inconclusive call do not appear. Activity calls are given as the source filed them. Unless noted, calls follow the shape of the dose curve; as a rule, active = well fitted curve in the direction sought with a large enough effect in the repeat runs; inconclusive = weak or mixed curves; inactive = no such curve, though single readings can be large; an effect the other way counts as inactive or inconclusive.

Assays:
[1] = qHTS assay for small molecules that induce genotoxicity in human embryonic kidney cells expressing luciferase-tagged ATAD5 (AID 651632); also: nearly all actives have a fitted effect of over 15% in size
How it was run: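 DMSO vehicle served as the control. HEK293T reporter cells, 16 hr at 37C, then 30 min Amplite at room temperature; ATAD5 induction is measured as luciferase activity.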

[2] = qHTS assay for small molecule agonists of the p53 signaling pathway - cell viability (AID 651633; calls by dose curve;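 also: p53RE-bla HCT reporter cells with a stable beta-lactamase p53 reporter; series mostly up to about 83 µM; nearly all actives have a fitted effect of over 30% in size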)
How it was run: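 p53RE-bla cells, seeded at 4,000 per well and rested 5 h at 37 C/5% CO2, received compounds in DMSO for 16 h at 37 C. CellTiter-Glo was then added, and luminescence was read after 30 min at room temperature to gauge cytotoxicity.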

[3] = qHTS assay for small molecules that induce genotoxicity in human embryonic kidney cells expressing luciferase-tagged ATAD5 - cell viability (AID 651634; calls by dose curve; also: nearly all actives have a fitted effect of over 25% in size)
How it was run: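 Here HEK293T cells with the ATAD5 luciferase reporter are incubated with test compounds for 15.5 hr, and cytotoxicity is then gauged by measuring protease activity in live cells using fluorescence.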

[4] = qHTS assay for small molecule disruptors of the mitochondrial membrane potential - cell viability (AID 720634; calls by dose curve;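 also: human HepG2 liver cancer cells; series mostly up to about 83 µM; nearly all actives have a fitted effect of over 20% in size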)
How it was run: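 Viability of HepG2 cells is scored from ATP content by luminescence; cells are exposed to compound for 1 hr at 37 C and 5% CO2, then dosed with m-MPI dye before the CellTiter-Glo reagent.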

[5] = qHTS assay to test for compound auto fluorescence at 590 nm (red) in HepG2 cells (AID 720674)
How it was run: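 Rose Bengal sodium served as the red fluorophore standard. HepG2 monolayers (overnight attachment, MEM with 10% FBS) were exposed to test compounds for 1 hr at 37 C and read at Ex 540/Em 590 nm.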

[6] = qHTS assay to test for compound auto fluorescence at 535 nm (green) in HepG2 cells (AID 720675)
[7] = qHTS assay to test for compound auto fluorescence at 460 nm (blue) in HEK293 cells (AID 720678)
How it was run: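 Blue read-out at excitation 405 nm and emission 460 nm follows overnight compound exposure of HEK293 cells at 37C in 5% CO2. Activity is given as auto fluorescence equivalency to triamterene.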

[8] = qHTS assay to test for compound auto fluorescence at 590 nm (red) in HEK293 cells (AID 720679)
How it was run: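 Red channel, Ex/Em 540/590nm; signal expressed as equivalency to Rose Bengal sodium. HEK293, 2,000 cells/well, 10% dialyzed FBS; 23 nL compound pinned after 4-5 hr attachment; overnight 37C/5% CO2 before reading.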

[9] = qHTS assay to test for compound auto fluorescence at 535 nm (green) in HEK293 cells (AID 720680)
[10] = qHTS assay to test for compound auto fluorescence at 460 nm (blue) in HEK293 cell free culture (AID 720681)
How it was run: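 Test compounds were pinned into cell-free culture medium (DMEM with 10% FBS) and fluorescence was read directly at Ex/Em 405/460 nm. Signals were expressed as fluorescence equivalents of triamterene, with DMSO vehicle as control.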

[11] = qHTS assay to test for compound auto fluorescence at 535 nm (green) in HEK293 cell free culture (AID 720682)
How it was run: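 Compounds were pin-transferred into cell-free DMEM with 10% FBS, and green fluorescence was read at excitation 485 nm and emission 535 nm. Intensities were expressed as fluorescein-equivalent values.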

[12] = qHTS assay to test for compound auto fluorescence at 590 nm (red) in HEK293 cell free culture (AID 720683)
How it was run: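 Tox21 10K library compounds were pinned into cell-free DMEM with 10% FBS and fluorescence was read at excitation 540 nm. Activity is expressed as Rose Bengal sodium equivalency.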

[13] = qHTS assay to test for compound auto fluorescence at 590 nm (red) in HepG2 cell free culture (AID 720684)
How it was run: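 Readout: intrinsic compound fluorescence at 590 nm emission after 540 nm excitation, scaled to Rose Bengal sodium. Matrix was cell-free MEM with 10% FBS; DMSO vehicle wells served as control.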

[14] = qHTS assay to test for compound auto fluorescence at 460 nm (blue) in HepG2 cell free culture (AID 720685)
How it was run: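 Cell-free plates of MEM plus 10% FBS received 23 nL compound or DMSO vehicle; blue-channel (405/460 nm) intensity scored against triamterene as reference fluorophore.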

[15] = qHTS assay to test for compound auto fluorescence at 535 nm (green) in HepG2 cell free culture (AID 720686)
[16] = qHTS assay to test for compound auto fluorescence at 460 nm (blue) in HepG2 cells (AID 720687)
How it was run: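 Cells (2,000/well in MEM with 10% FBS) attached overnight at 37 C, then were exposed to compound or DMSO for 1 hr at 37 C, 5% CO2. Fluorescence read at Ex/Em 405/460 nm, expressed as triamterene-equivalent signal.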

[17] = target: Glucocorticoid receptor (Homo sapiens) (UniProt P04150); assay: qHTS assay to identify small molecule agonists of the glucocorticoid receptor (GR) signaling pathway (AID 720691; active = well fitted activation curve with a large enough effect in the signal ratio in the repeat runs, not every such curve was filed as active; the % refers to the signal ratio)
How it was run: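 Compounds in DMSO, alongside positive controls, were added to GR-bla HeLa reporter cells and incubated 18 h at 37 C; GRE-driven beta-lactamase was detected by fluorescence after 2 h with FRET substrate at room temperature.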

[18] = qHTS assay for small molecule disruptors of the mitochondrial membrane potential (AID 720635)
How it was run: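 HepG2 cells (2,000/well) attached overnight at 37C, then took compound for 1 hr at 37C, 5% CO2. Mito-MPS dye was added for 30 min; fluorescence was read at 490/535 nm (monomers) and 540/590 nm (aggregates).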

[19] = target: Glucocorticoid receptor (Homo sapiens) (UniProt P04150); assay: qHTS assay to identify small molecule antagonists of the glucocorticoid receptor (GR) signaling pathway (AID 720692; active = well fitted inhibition curve with a large enough effect in the signal ratio in the repeat runs, not every such curve was filed as active; the % refers to the signal ratio)
How it was run: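 In a 1536-well cell format, compounds were added 4 h after seeding GR-bla HeLa cells, together with dexamethasone at 5 nM final; reporter activity was measured by FRET-substrate fluorescence following 18 h at 37 C.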

Measured: Potency

Glucocorticoid receptor (Homo sapiens), sequence (P04150 whole entry, looked up): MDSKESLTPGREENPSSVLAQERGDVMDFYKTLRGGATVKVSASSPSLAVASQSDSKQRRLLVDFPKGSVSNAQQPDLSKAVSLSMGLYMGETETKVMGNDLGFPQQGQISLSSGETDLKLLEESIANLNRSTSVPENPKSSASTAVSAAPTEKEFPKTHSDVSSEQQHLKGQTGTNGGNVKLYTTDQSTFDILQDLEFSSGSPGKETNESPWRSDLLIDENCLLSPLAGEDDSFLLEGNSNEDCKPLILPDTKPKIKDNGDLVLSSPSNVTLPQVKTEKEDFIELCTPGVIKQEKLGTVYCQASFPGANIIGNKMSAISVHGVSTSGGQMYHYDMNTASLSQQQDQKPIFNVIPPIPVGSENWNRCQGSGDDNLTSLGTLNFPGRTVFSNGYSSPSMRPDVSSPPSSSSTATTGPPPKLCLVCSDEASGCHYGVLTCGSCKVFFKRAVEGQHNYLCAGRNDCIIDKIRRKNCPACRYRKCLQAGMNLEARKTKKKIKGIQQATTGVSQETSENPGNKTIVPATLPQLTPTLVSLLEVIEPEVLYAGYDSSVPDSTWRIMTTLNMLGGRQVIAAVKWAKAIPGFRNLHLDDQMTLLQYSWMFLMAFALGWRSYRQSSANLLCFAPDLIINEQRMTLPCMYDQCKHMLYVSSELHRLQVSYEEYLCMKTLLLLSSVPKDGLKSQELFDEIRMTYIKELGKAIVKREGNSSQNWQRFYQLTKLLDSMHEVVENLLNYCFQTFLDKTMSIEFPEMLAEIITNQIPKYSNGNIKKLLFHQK

CCCc1nc2c(C)cc(-c3nc4ccccc4n3C)cc2n1Cc1ccc(-c2ccccc2C(=O)O)cc1
not listed: [18] | [19]
inactive: all other assays above

CC(=O)OCC1=C(C(=O)O)N2C(=O)[C@@H](NC(=O)CSc3ccncc3)[C@H]2SC1
not listed: [8] | [9] | [19]
inactive: all other assays above

CSCC[C@H](NC(=O)[C@H](Cc1c[nH]c2ccccc12)NC(=O)CCNC(=O)OC(C)(C)C)C(=O)N[C@@H](CC(=O)O)C(=O)N[C@@H](Cc1ccccc1)C(N)=O
not listed: [9] | [13]
inactive: all other assays above

CCCCC(CC)COS(=O)(=O)O (configuration not stated)
not listed: [6] | [17] | [19]
inactive: all other assays above

OCC(CO)n1cnc(-c2ccc(F)cc2)c1-c1ccnc(Oc2ccccc2)n1
not listed: [13] | [18] | [19]
inactive: all other assays above
